The nature of assay [1]: BSK_3C_Vis: BioMAP Diversity Plus: 3C Assay for Morphology Visualization (AID 2283025).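 Further: fitted both ways so gain or loss versus DMSO counts.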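 On AC50: light microscopy image of cell morphology used as background control.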 Particulars: primary human endothelial cells (HUVEC). Put shortly:
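Chemicals were added to primary human umbilical vein endothelium, cells were incubated 24 h, and morphology was then visualized by light microscopy. Gain or loss of signal was fitted bidirectionally relative to DMSO.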

Read-out in assay [2]: Pselectin, SELP (gene 6403)
The assay can be described thus: BSK_4H_Pselectin: BioMAP Diversity Plus: 4H Assay for Pselectin Biomarker Activity (AID 2283026). Particulars: primary human endothelial cells (HUVEC); actives raise or lower the signal. The essentials: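 ELISA read-out of P-selectin on human umbilical vein endothelium after 24 h of dosing. Values derive from bidirectional fitting relative to DMSO. Parallel SRB protein staining flagged overt cytotoxicity.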

A short description of assay [3]: BSK_4H_SRB: Viability Assessment in the BioMAP Diversity Plus: 4H Assay (AID 2283027).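 Further: cells exposed to compound for 24 h before staining.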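 On AC50: curves fitted both ways versus DMSO so AC50 may be loss or gain.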 Particulars: primary human endothelial cells (HUVEC). The essentials:
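Human umbilical vein endothelial cells were dosed with chemical and, after 24 h, fixed with 10% TCA, stained with 0.1% sulforhodamine B, and read at 560 nm to give total protein as a cytotoxicity measure. Bidirectional fitting relative to DMSO control.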

A short description of assay [4]: BSK_BE3C_SRB: Viability Assessment in the BioMAP Diversity Plus: BE3C Assay (AID 2283028). Particulars: primary human bronchial epithelial cells. Put shortly:
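Cytotoxicity read-out: SRB (0.1%) staining of TCA-fixed (10%) human lung bronchial epithelial cells, absorbance 560 nm, 24 h post-dosing. Curves fitted both directions relative to DMSO.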

Read-out in assay [5]: Thrombomodulin, THBD (gene 7056)
Briefly: BSK_3C_Thrombomodulin: BioMAP Diversity Plus: 3C Assay for Thrombomodulin Biomarker Activity (AID 2283029). Particulars: primary human endothelial cells (HUVEC); actives raise or lower the signal. Put shortly: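 Read-out is ELISA of thrombomodulin on human umbilical vein endothelium 24 h after chemical dosing. Gain or loss of signal is scored relative to DMSO. Overt cytotoxicity is checked in parallel cultures by sulforhodamine B staining.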

Read-out in assay [6]: Urokinase-type plasminogen activator receptor (uPAR), PLAUR (gene 5329)
The assay can be described thus: BSK_4H_uPAR: BioMAP Diversity Plus: 4H Assay for Urokinase-type plasminogen activator receptor (uPAR) Biomarker Activity (AID 2283030). Particulars: primary human endothelial cells (HUVEC); actives raise or lower the signal. Put shortly: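 uPAR level read by ELISA on HUVEC cultures (BioMAP 4H) 24 h post-dosing, analyzed for gain or loss relative to DMSO. Parallel SRB staining assessed overt cytotoxicity.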

Read-out in assay [7]: Vascular endothelial growth factor receptor 2 (Homo sapiens) (UniProt P35968)
Briefly: BSK_4H_VEGFRII: BioMAP Diversity Plus: 4H Assay for Vascular endothelial growth factor receptor 2 (VEGFR2) Biomarker Activity (AID 2283031). Particulars: primary human endothelial cells (HUVEC); actives raise or lower the signal. The essentials: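 Measured by ELISA after 24 h of compound treatment: VEGFR2 on primary human umbilical vein endothelial cells, fitted in both directions relative to DMSO. Parallel cultures received SRB staining (560 nm) for overt cytotoxicity.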

Read-out in assay [8]: Human Leukocyte Antigen - DR isotype (HLADR), HLA-DRA (gene 3122)
Briefly: BSK_BE3C_HLADR: BioMAP Diversity Plus: BE3C Assay for Human Leukocyte Antigen - DR isotype (HLADR) Biomarker Activity (AID 2283032). Particulars: primary human bronchial epithelial cells; actives raise or lower the signal. The essentials: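 ELISA read-out of HLA-DR on human lung bronchial epithelial primary cells, measured 24 h post-dosing. Both increases and decreases were scored relative to DMSO vehicle.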

Read-out in assay [9]: Vascular cell adhesion molecule 1 (VCAM1), VCAM1 (gene 7412)
The assay can be described thus: BSK_4H_VCAM1: BioMAP Diversity Plus: 4H Assay for Vascular cell adhesion molecule 1 (VCAM1) Biomarker Activity (AID 2283033).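 On outcome: cell-surface VCAM-1 protein measured by ELISA.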 Particulars: primary human endothelial cells (HUVEC); actives raise or lower the signal. The essentials:
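ELISA read-out of VCAM-1 on human umbilical vein endothelium 24 hours after chemical dosing; gain or loss of signal was fitted relative to DMSO, with sulforhodamine B staining of parallel cultures flagging overt cytotoxicity.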

Read-out in assay [10]: Interferon-gamma inducible Protein 10 (IP10), CXCL10 (gene 3627)
Briefly: BSK_BE3C_IP10: BioMAP Diversity Plus: BE3C Assay for Interferon-gamma inducible Protein 10 (IP10) Biomarker Activity (AID 2283034). Particulars: primary human bronchial epithelial cells; actives raise or lower the signal. Put shortly:
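Chemical is dosed onto human lung bronchial epithelial primary cells, cultures are incubated 24 h, and IP-10 is then quantified by ELISA. Gain or loss of signal is fitted in both directions relative to DMSO.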

As usually defined, the AC50 is the midpoint of the concentration-response curve, whichever way the signal moves.

The structures appear in SMILES notation. Active and inactive are the calls of the source. How the source made its calls: active means hit-call score of the fitted dose curve at least 0.9, where 1 is the maximum; inactive means score below 0.9.

As for `CC(C)NCC(O)c1ccc(O)c(O)c1` (stereo not given), the outcome in assay [1], in [2], in [3], in assay [4], in assay [5] and in [6] was inactive. The result in assay [7], in assay [8], in assay [9] and in assay [10] was inactive.

As for `CN(C)CCCN(C)CCCN(C)C`, the outcome in assay [1], in assay [2], in assay [3], in [4], in [5] and in assay [6] was inactive. In addition, the result in assay [7], in assay [8], in assay [9] and in [10] was inactive.

Consider `Cc1ccc(C(C)(C)C)c(O)c1`, for which the result in assay [1], in [2], in assay [3], in assay [4], in assay [6] and in assay [7] was inactive. The result in assay [8], in [9] and in [10] was inactive. For the same compound, in assay [5], the AC50 was 31.3 µM (active).

Regarding `OCC(O)CO`, the result in assay [1], in assay [2], in assay [3], in assay [4], in [5] and in assay [6] was inactive. Besides, the outcome in [7], in [8], in assay [9] and in [10] was inactive.

On to `NCCOCCOCCN`, for which the outcome in [1], in [2], in [3], in [4], in assay [5] and in assay [6] was inactive. The result in assay [7], in assay [8], in [9] and in [10] was inactive.

Take `CCc1nc(N)nc(N)c1-c1ccc(Cl)cc1`: the result in [1], in assay [2], in assay [3], in [4], in assay [5] and in [6] was inactive. The outcome in assay [7], in assay [8], in assay [9] and in assay [10] was inactive.

As for `O=C1c2c(O)cccc2Cc2cccc(O)c21`, the AC50 in [1] was 39 µM (active); in [3], 20 µM (active). Further, the result in assay [2], in assay [4], in [5], in assay [6], in assay [7] and in [8] was inactive. Besides, the outcome in assay [9] and in assay [10] was inactive.

`CC(C)(O)c1ccc(CNC(=O)c2cccnc2Oc2ccc(F)cc2)cc1`: the outcome in [1], in assay [2], in [3], in assay [4], in assay [5] and in assay [6] was inactive. Also, the outcome in assay [7], in [8], in assay [9] and in assay [10] was inactive.

In the case of `O=C1O[C@H]([C@H](O)CO)C(O)=C1O`, the result in [1], in assay [2], in [3], in assay [4], in assay [5] and in [6] was inactive. For the same compound, the result in assay [7], in assay [8], in assay [9] and in [10] was inactive.

Regarding `O=C(Oc1ccccc1)c1cccc(C(=O)Oc2ccccc2)c1`, the result in [1], in [2], in assay [3], in assay [4], in assay [5] and in [6] was inactive. The outcome in assay [7], in assay [8], in [9] and in [10] was inactive.

For the compound `COC(=O)CCCC(=O)OC`, the outcome in assay [1], in assay [2], in assay [3], in [4], in [5] and in [6] was inactive. The result in assay [7], in assay [8], in [9] and in assay [10] was inactive.

Consider `CC(=O)S[C@H](C(=O)N[C@H]1Cc2ccccc2[C@H]2CCC[C@@H](C(=O)O)N2C1=O)C(C)C`, for which the result in assay [1], in assay [2], in assay [3], in assay [4], in assay [5] and in assay [6] was inactive. Moreover, the outcome in [7], in [8], in assay [9] and in assay [10] was inactive.

As for `Oc1ccc(O)cc1`, the result in assay [1], in [3], in assay [4], in assay [5], in [6] and in [7] was inactive. Moreover, the result in assay [8] and in assay [10] was inactive. The AC50 in assay [2] is 20 µM (active); in assay [9] it was 10.9 µM (active).

Consider `CCCCC(CC)CO` (stereo not given), for which the result in assay [1], in assay [2], in [3], in assay [4], in [5] and in assay [6] was inactive. Besides, the result in assay [7], in assay [8], in assay [9] and in [10] was inactive.

As for `CC(=O)CC(c1ccccc1)c1c(O)c2ccccc2oc1=O` (stereo not given), the result in [1], in assay [2], in assay [3], in assay [4], in assay [5] and in [6] was inactive. Further, the outcome in [7], in assay [8], in [9] and in assay [10] was inactive.

Turning to `Cc1occc(=O)c1O`, the outcome in assay [1], in assay [2], in assay [3], in [4], in assay [5] and in [6] was inactive. The result in assay [7], in [8], in assay [9] and in assay [10] was inactive.

Consider `CCCCCCCC(=O)OC`, for which the outcome in assay [1], in assay [2], in [3], in [4], in [5] and in assay [6] was inactive. The outcome in assay [7], in [8], in assay [9] and in [10] was inactive.

As to `CCCC(=O)O`, the outcome in assay [1], in [2], in [3], in assay [4], in assay [5] and in [6] was inactive. For the same compound, the outcome in [7], in [8], in assay [9] and in [10] was inactive.

Consider `CC(=O)OC1CC(C)OC(C)O1` (stereo not given), for which the outcome in [1], in assay [2], in assay [3], in assay [4], in assay [5] and in [6] was inactive. The outcome in [7], in assay [8], in assay [9] and in [10] was inactive.

As for `COc1ccc(C(=O)Nc2nc3ccccc3c(NCc3ccccc3)c2C#N)cc1`, in assay [1], the AC50 was 39 µM (active). The outcome in [2], in assay [3], in assay [4], in assay [5], in assay [6] and in [7] was inactive. Further, the outcome in assay [8], in [9] and in assay [10] was inactive.

For `Oc1ccccc1O`, the outcome in assay [1], in [4], in assay [5], in [6], in assay [7] and in [8] was inactive. Moreover, the outcome in assay [10] was inactive. Besides, the AC50 is 9.58 µM (active) in [2], 5.94 µM (active) in assay [3] and 5.53 µM (active) in assay [9].

With `CCCCCCCCCC[N+](C)(C)[O-]`, the result in assay [1], in assay [2], in assay [3], in [4], in [5] and in assay [6] was inactive. Moreover, the outcome in [7], in assay [8], in assay [9] and in [10] was inactive.

For the origin of these results see PubChem BioAssay (EPA / NIEHS).
